BAZ2B inh: blocks human BAZ2B; hit rate 4.4% among 360,000; AlphaScreen BAZ2B-H3K14Ac peptide displacement; Potency, µM (highest dose often 114 µM), inactives show at the top dose activity change, negative = inhibition, actives largely listed as inhibitors; further: on the % scale 0 is the no-effect control and ±100 the full control effect; nearly all actives have a fitted effect of over 60% in size
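BAZ2B (50 nM) with biotin-H3(5-23)K14Ac peptide (50 nM) in PBS pH 7.4, 0.01% Tween-20, preformed 30 min, then compound 30 min at room temperature; top concentration 110uM. AlphaScreen streptavidin donor/nickel chelate acceptor beads (10 ug/mL final), 20 min dark, signal read.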
G9a block: blocks human histone lysine methyltransferase G9a. Potency, µM (doses to about 102 µM), without a hit: top-dose activity, negative = inhibition, hits mostly inhibitors. hit rate 8.8% among 350,000. G9a H3K9 monomethylation, AlphaScreen, 2 h; further: on the % scale 0 is the no-effect control and ±100 the full control effect; nearly all actives have a fitted effect of over 75% in size
Target sequence (Q96KQ7 913-1193 limits assumed): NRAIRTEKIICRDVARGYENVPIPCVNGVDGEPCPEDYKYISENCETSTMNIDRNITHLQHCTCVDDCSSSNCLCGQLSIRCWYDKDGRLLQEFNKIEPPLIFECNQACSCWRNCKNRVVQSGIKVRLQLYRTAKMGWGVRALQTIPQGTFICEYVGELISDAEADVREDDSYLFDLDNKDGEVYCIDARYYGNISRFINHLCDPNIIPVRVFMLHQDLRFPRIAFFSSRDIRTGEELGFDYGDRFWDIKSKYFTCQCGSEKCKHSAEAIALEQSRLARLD
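AlphaScreen detection with an anti-monomethyl H3K9 antibody quantified product after a 2 h room-temperature reaction containing 500 nM biotinylated H3K9 peptide, 20 µM SAM and 20 nM enzyme, which had been preincubated 15 min with compound.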
Sfp PPTase inh: Sfp phosphopantetheinyl transferase inhibition | Biochemical Sfp PPTase activity, qHTS | Q9F4F7 | Potency, µM, for inactives: largest response in the series, negative = inhibition, hits mostly inhibitors | AID 1490 | hit rate 3.5% among 310,000;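 further: the enzyme is Sfp with the accession as filed and its product quenches rhodamine fluorescence; 0% = enzyme reaction without inhibitor and -100% = no enzyme wells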
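Fluorescence-quenching assay with 15 nM Sfp, 5 uM rhodamine-CoA and 12.5 uM BHQ-2-labelled ybbR peptide in pH 7.6 Hepes/MgCl2 buffer. Enzyme was pre-incubated with compound for 15 min at room temperature. Rate was taken from the 30-min fluorescence change (525/598 nm).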
JMJD2A Tudor inh: inhibitors of human JMJD2A Tudor domain; AID 504339; hit rate 4.4% among 390,000; AlphaScreen JMJD2A-Tudor / H3K4me3 peptide binding; Potency, µM (top dose mostly 114 µM), for inactives: at the highest dose activity change, negative = inhibition, actives largely listed as inhibitors; further: on the % scale 0 is the no-effect control and ±100 the full control effect; nearly all actives have a fitted effect of over 50% in size
L3MBTL1 block: L3MBTL1 (human) inhibition; AlphaScreen L3MBTL1–H3K9me1 peptide binding; Q9Y468; Potency, µM (series often up to 57.1 µM), inactives show at the top dose activity, negative = inhibition, usual class: inhibitors; hit rate 0.66% among 230,000; further: on the % scale 0 is the no-effect control and ±100 the full control effect; nearly all actives have a fitted effect of over 60% in size
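Displacement of a biotinylated histone H3(1-15) peptide monomethylated at Lys9 (75 nM) from L3MBTL1 (50 nM) was measured by AlphaScreen after a 30 min room-temperature compound incubation; cefsulodin titration served as intraplate control.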
HP1b binding inh: HP1-beta chromodomain-methylated histone interaction inhibition; P83916; AlphaScreen HP1-beta / biotin-H3K9me3 peptide binding; Potency, µM (titrated, usually from 114 µM), for inactives: at the top dose activity change, negative = inhibition, most hits filed as inhibitors; hit rate 0.56% among 390,000; further: nearly all actives have a fitted effect of over 70% in size
Target sequence (P83916 whole entry, looked up): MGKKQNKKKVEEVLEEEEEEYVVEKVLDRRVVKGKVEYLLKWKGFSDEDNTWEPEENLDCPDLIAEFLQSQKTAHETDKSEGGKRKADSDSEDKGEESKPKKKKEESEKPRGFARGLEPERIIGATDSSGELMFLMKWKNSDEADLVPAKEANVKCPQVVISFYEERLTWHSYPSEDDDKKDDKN
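HP1-beta protein (50 nM final) preincubated 30 min at room temperature with biotinylated H3(1-18)K9me3 peptide (50 nM) in PBS pH 7.4, 0.01% Tween-20, then compound added for 30 min. AlphaScreen streptavidin donor/nickel chelate acceptor beads (10 ug/mL final), 30 min dark, luminescence read.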
Numbers without * were called inactive; ! = a repeat was not active; [ ] = another dose, or the depositor's remark. This is a sample that favours compounds with a hit; in the whole collection about 12% have one here. The call rests on the fitted dose curve; in most records, active means well fitted curve in the direction sought with a large enough effect; inconclusive means small, poorly fitted or top-dose-only effect, or another doubt; inactive means no such curve, though single readings can be large; an effect the other way counts as inactive or inconclusive. Potency means the concentration at half of the fitted maximal effect.

Results for Cc1cccc(S(=O)(=O)c2cn(Cc3ccccc3)c3cc(N4CCCCC4C)c(F)cc3c2=O)c1 (stereo unspecified) ?
BAZ2B inh: -1%; G9a block: 2%[59 µM]; JMJD2A Tudor inh: -20%; HP1b binding inh: 6%

What do the screens show for `Cc1[nH]c(=S)[nH]c(=O)c1Cc1ccccc1`?
BAZ2B inh: 2%; G9a block: 50µM*; Sfp PPTase inh: -1%; JMJD2A Tudor inh: -23%; L3MBTL1 block: 1%; HP1b binding inh: 36%

Results for Cc1ccc(/C=N\NC(=O)CCc2n[nH]c(=O)[nH]c2=O)o1 ?
BAZ2B inh: 3%; G9a block: -42%; Sfp PPTase inh: inconclusive; JMJD2A Tudor inh: 16µM*; HP1b binding inh: 5%

How did N#CC1(NC(=O)COC(=O)c2cc(=O)[nH]c3ccccc23)CCCCC1 do in these assays?
BAZ2B inh: 6%; G9a block: -32%; JMJD2A Tudor inh: -14%; L3MBTL1 block: -2%; HP1b binding inh: 26%

Results for CC1CCCC(NCC(O)COC(c2ccc(F)cc2)c2ccc(F)cc2)C1C (stereo unspecified) ?
BAZ2B inh: inconclusive; G9a block: 8.9µM*; Sfp PPTase inh: -26%; JMJD2A Tudor inh: 1µM*; L3MBTL1 block: 12%; HP1b binding inh: inconclusive

Results for CN1C(=O)C2(c3ccccc31)N(C)CC(c1ccccn1)C21SC(=S)N(Cc2ccco2)C1=O (stereo unspecified) ?
BAZ2B inh: 22µM*; Sfp PPTase inh: -4%; JMJD2A Tudor inh: 28µM*; L3MBTL1 block: inconclusive; HP1b binding inh: inconclusive

What do the screens show for `CN(CC(=O)Nc1ccc(F)cc1)CC(=O)NC1CCCCC1`?
BAZ2B inh: 7%; G9a block: 10%[2.33 µM]; JMJD2A Tudor inh: -15%; L3MBTL1 block: 4%; HP1b binding inh: 17%

Results for CN(C)c1ccc(C=c2c3ccccc3n3c2c2c([n+]3C)CCCC2)cc1 ?
JMJD2A Tudor inh: 28µM*; HP1b binding inh: inconclusive

What do the screens show for `COc1ccc(/C=C2\SC(=O)N(CCC(=O)N3CCN(C)CC3)C2=O)cc1`?
BAZ2B inh: -6%; G9a block: 4%; Sfp PPTase inh: 12%; JMJD2A Tudor inh: -8%; L3MBTL1 block: 2%; HP1b binding inh: 23%

How did COc1cc2nc(N(CCCN(C)C)C(=O)c3ccc(S(=O)(=O)N4CCc5ccccc54)cc3)sc2cc1OC do in these assays?
BAZ2B inh: inconclusive; G9a block: 11µM*; JMJD2A Tudor inh: 50µM*; L3MBTL1 block: -5%; HP1b binding inh: inconclusive

Results for O=C(O)/C=C/c1cnc2ccccc2c1 ?
BAZ2B inh: -15%; G9a block: 50µM*; Sfp PPTase inh: 3%; JMJD2A Tudor inh: -13%; L3MBTL1 block: 2%; HP1b binding inh: 27%

Results for N#Cc1ccc(NC(=O)COC(=O)CCc2nc3ccccc3c(=O)[nH]2)cc1 ?
BAZ2B inh: 3%; G9a block: 50µM*; Sfp PPTase inh: 23%; JMJD2A Tudor inh: 0%; L3MBTL1 block: 7%; HP1b binding inh: 20%

Results for CCc1nc(SCC(=O)Nc2ccc(N(CC)CC)cc2)n[nH]1 ?
JMJD2A Tudor inh: -22%; HP1b binding inh: 16%[57 µM]

What do the screens show for `Cc1ccc(S(=O)(=O)N2CCC[C@H]2C(=O)Nc2ccc(F)cc2C)cc1`?
JMJD2A Tudor inh: -17%; L3MBTL1 block: 0%; HP1b binding inh: 45%

What do the screens show for `CCN(CC)S(=O)(=O)c1ccc(OC)c(NC(=O)c2ccc(-n3cncn3)c([N+](=O)[O-])c2)c1`?
BAZ2B inh: -21%; G9a block: inconclusive; JMJD2A Tudor inh: -8%; L3MBTL1 block: 6%; HP1b binding inh: 20%

Results for CCN(CC)CCOc1ccccc1C(C)=O ?
BAZ2B inh: 50µM*; G9a block: 11µM*; Sfp PPTase inh: -15%; JMJD2A Tudor inh: 18µM*; L3MBTL1 block: -3%; HP1b binding inh: inconclusive

How did COc1cccc([C@@H]2Oc3ccc(Br)cc3C(=O)[C@H]2OC(=O)NCCOc2ccccc2)c1 do in these assays?
Sfp PPTase inh: 20%

What do the screens show for `COc1cccc(Cn2c(=O)c(-c3ccc(Cl)cc3)nc3cnc(N(C)C)nc32)c1`?
G9a block: 19%[12.7 µM]; Sfp PPTase inh: 23%

What do the screens show for `Cc1ccc(CNC(=O)CCS(=O)(=O)c2cc(Br)cc3c2N(C(=O)C2CC2)CC3)cc1`?
BAZ2B inh: 4%; G9a block: 0%[59 µM]; JMJD2A Tudor inh: -20%; HP1b binding inh: 24%

How did NS(=O)(=O)c1cc(C(=O)OC2CCOC2=O)ccc1Cl (stereo unspecified) do in these assays?
BAZ2B inh: -10%; G9a block: inconclusive; Sfp PPTase inh: 7%; JMJD2A Tudor inh: 1%; HP1b binding inh: 13%

What do the screens show for `C[C@@]1(O)C(O)[C@@H](CO)O[C@H]1n1cnc2c(NC3CCCC3)nc(Cl)nc21` (stereo partly specified)?
Sfp PPTase inh: 12%

What do the screens show for `O=C(O)c1cccc(NC(=S)NC(=O)c2ccc(-c3ccccc3)cc2)c1`?
BAZ2B inh: -36%; G9a block: 35µM*; Sfp PPTase inh: -4%; JMJD2A Tudor inh: -3%; L3MBTL1 block: -10%; HP1b binding inh: 16%

What do the screens show for `NC12CC3CC(CC(C3)C1)C2`?
BAZ2B inh: 7%; G9a block: 1.8µM*!; Sfp PPTase inh: 31%; JMJD2A Tudor inh: -1%; L3MBTL1 block: -5%; HP1b binding inh: 74%

Results for CCOC(=O)c1ccc(N2C(=O)c3n[nH]c(-c4ccco4)c3C2c2ccc(C)cc2)cc1 (stereo unspecified) ?
G9a block: 11µM*; JMJD2A Tudor inh: inconclusive; HP1b binding inh: -28%

Results for Cc1ccc(C)c(NC(=O)c2cc(S(=O)(=O)N3CCCCC3)ccc2N2CCOCC2)c1 ?
BAZ2B inh: 11%; G9a block: 19%[12.7 µM]; JMJD2A Tudor inh: -17%; L3MBTL1 block: -1%; HP1b binding inh: 33%

What do the screens show for `CNc1oc(C)nc1S(=O)(=O)c1ccccc1`?
BAZ2B inh: -4%; G9a block: inconclusive; Sfp PPTase inh: 32µM*; JMJD2A Tudor inh: inconclusive; HP1b binding inh: inconclusive

What do the screens show for `CC(C)CCNC(=O)c1cn(C)c2ccc(S(=O)(=O)N3CCOCC3)cc2c1=O`?
G9a block: -36%[59 µM]; JMJD2A Tudor inh: -9%; HP1b binding inh: 24%

Compound activity: PubChem BioAssay, National Center for Advancing Translational Sciences (NCATS)
